This is part of a sample that, as a whole, favours compounds with a hit. Of some 83,000 tested, about 20% had one in any assay.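 Testing used 96-well plates and a 48-hour single-concentration exposure. Example: -40 means 40% of the starting cells died.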 Values without a mark were called inactive. Active and inactive are the calls of the source. How the source made its calls: active means growth percent below 10; inactive means the rest.

Test systems include RPMI-8226 leukemia; OVCAR-8 ovarian; OVCAR-5 ovarian; OVCAR-4 ovarian; SK-OV-3 ovarian; IGROV1 ovarian; NCI/ADR-RES ovarian; T-47D breast; BT-549 breast; MDA-MB-435 melanoma; SW-620 colon; MCF7 breast; HCT-116 colon; KM12 colon; OVCAR-3 ovarian; HS 578T breast; HCC-2998 colon.
What all share (assay): NCI-60 one-dose screen, 48 h (100 = growth as untreated, 0 = no growth, -100 = all killed)
Conditions in all cases: 10 µM unless noted

Take `Cc1cc(Cl)ccc1Nc1nc(C(F)(F)F)ccc1C(=O)NCC(=O)N/N=C/c1c(Cl)cccc1Cl`: the growth in the experiment on RPMI-8226 leukemia was -20.6% (active); with OVCAR-8 ovarian, 73.4%; in the experiment with OVCAR-5 ovarian, 87.8%; in the experiment with OVCAR-4 ovarian it was 86.4%; with SK-OV-3 ovarian, 88.5%; in the experiment with IGROV1 ovarian, 35.4%. The growth in the experiment with NCI/ADR-RES ovarian was 77%; with T-47D breast it was 51.9%; with BT-549 breast it was 85.5%; in the experiment on MDA-MB-435 melanoma, 79.6%; in the experiment with SW-620 colon, 80.3%; with MCF7 breast it was 56.2%. For the same molecule, the growth with HCT-116 colon was 57.7%; in the experiment with KM12 colon, 50.4%.
Regarding `C[n+]1ccc(Nc2ccc(NC(=O)c3ccc(Nc4cc[n+](C)c5ccc(N)cc45)cc3)cc2)cc1`, the growth with RPMI-8226 leukemia was 68.1%; with OVCAR-8 ovarian, 94.8%; in the experiment with OVCAR-5 ovarian, 90.6%; in the experiment on OVCAR-4 ovarian, 103%; in the experiment with SK-OV-3 ovarian, 99.1%; in the experiment on OVCAR-3 ovarian, 115%. In addition, the growth is 108% in the experiment with HS 578T breast; 99.4% with NCI/ADR-RES ovarian; 102% in the experiment on T-47D breast; 88.7% in the experiment with MDA-MB-435 melanoma; 105% with SW-620 colon; 96.2% in the experiment on MCF7 breast. Also, the figures for the growth with HCT-116 colon, with HCC-2998 colon and in the experiment on KM12 colon were 95%, -27.7% (active) and 109%, respectively.
On to `CC(=O)NCCSC(=O)C(=O)SCCNC(C)=O`, for which the growth is 102% in the experiment with RPMI-8226 leukemia; 112% with OVCAR-8 ovarian; 95.8% in the experiment on OVCAR-5 ovarian; 103% in the experiment on OVCAR-4 ovarian; 114% in the experiment on SK-OV-3 ovarian; 115% in the experiment on OVCAR-3 ovarian. Moreover, the growth was 119% with HS 578T breast; 100% in the experiment on NCI/ADR-RES ovarian; 105% with T-47D breast; 106% with MDA-MB-435 melanoma; 116% in the experiment with SW-620 colon; 125% with MCF7 breast. Further, the growth with HCT-116 colon is 110%; with HCC-2998 colon, -45.3% (active); with KM12 colon, 107%.
With `Nc1nonc1-c1nc2ccccc2n1CC(=O)Nc1ccc2c(c1)COC2=O`, the growth is 99.1% with RPMI-8226 leukemia; 94.3% with OVCAR-8 ovarian; 94% in the experiment with OVCAR-5 ovarian; 93% with OVCAR-4 ovarian; 90.9% in the experiment with SK-OV-3 ovarian; 94.2% in the experiment on OVCAR-3 ovarian. The growth with HS 578T breast is 65.9%; with NCI/ADR-RES ovarian it was 85.6%; with T-47D breast, 85.8%; in the experiment on BT-549 breast, 81.3%; with MDA-MB-435 melanoma, 5.9% (active); in the experiment with SW-620 colon, 59.1%. In addition, the growth with MCF7 breast is 73.8%; with HCT-116 colon it was 74.1%; in the experiment on HCC-2998 colon, 92.3%; in the experiment on KM12 colon, 64.4%.
Take `Nc1cc(Cl)c(S(N)(=O)=O)cc1S(N)(=O)=O`: the growth was 122% with RPMI-8226 leukemia; 115% in the experiment with OVCAR-8 ovarian; 102% with OVCAR-5 ovarian; 96.6% with OVCAR-4 ovarian; 117% in the experiment on SK-OV-3 ovarian; 137% in the experiment with OVCAR-3 ovarian. The growth with HS 578T breast was 106%; in the experiment with NCI/ADR-RES ovarian, 35.1%; in the experiment on T-47D breast, 117%; with MDA-MB-435 melanoma it was 113%; in the experiment with SW-620 colon it was 107%; in the experiment on MCF7 breast, 96.2%. For the same molecule, the values for the growth in the experiment with HCT-116 colon and with KM12 colon were 121% and 105%, respectively.
Regarding `CC(=O)Nc1ccc2c(c1)Cc1c(F)c(F)c(F)c(F)c1-2`, the growth in the experiment with RPMI-8226 leukemia was 22.5%; in the experiment on OVCAR-8 ovarian it was 79.6%; with OVCAR-5 ovarian, 44.1%; with OVCAR-4 ovarian, 85.7%; with SK-OV-3 ovarian it was 113%; with OVCAR-3 ovarian, 105%. In addition, the growth with HS 578T breast is 96.6%; in the experiment with NCI/ADR-RES ovarian, -39.9% (active); in the experiment with T-47D breast it was 85.6%; with MDA-MB-435 melanoma it was 101%; in the experiment with SW-620 colon, 103%; in the experiment on MCF7 breast, 86.7%. Also, the growth was 86.3% in the experiment on HCT-116 colon and 92.8% in the experiment on KM12 colon.
Turning to `O=c1ccn(C2OC(CO)C(O)C2F)c(=O)[nH]1` (stereo unspecified), the growth in the experiment on RPMI-8226 leukemia is 106%; in the experiment on OVCAR-8 ovarian, 115%; in the experiment on OVCAR-5 ovarian, 94%; with OVCAR-4 ovarian it was 110%; in the experiment with SK-OV-3 ovarian, 114%; with OVCAR-3 ovarian, 109%. Also, the growth with HS 578T breast is 140%; in the experiment with NCI/ADR-RES ovarian, 98.5%; in the experiment with T-47D breast, 90%; in the experiment with BT-549 breast, 115%; with MDA-MB-435 melanoma it was 107%; in the experiment on SW-620 colon, 102%. Further, the growth in the experiment on MCF7 breast was 104%; in the experiment on HCT-116 colon, 108%; with HCC-2998 colon, 97.8%; with KM12 colon, 111%.
Turning to `O=C(Oc1ccc[nH]c1=O)c1cccc(Cl)c1`, the growth is 108% in the experiment with RPMI-8226 leukemia; 113% with OVCAR-8 ovarian; 97.5% in the experiment with OVCAR-5 ovarian; 54.6% with OVCAR-4 ovarian; 103% in the experiment on SK-OV-3 ovarian; 102% in the experiment with OVCAR-3 ovarian. Besides, the growth is 154% with HS 578T breast; 99.1% in the experiment on NCI/ADR-RES ovarian; 99.2% with T-47D breast; 88.4% in the experiment on BT-549 breast; 108% in the experiment with MDA-MB-435 melanoma; 115% in the experiment with SW-620 colon. Besides, the growth is 93.9% in the experiment on MCF7 breast, 88.5% in the experiment with HCT-116 colon, 106% in the experiment on HCC-2998 colon and 104% with KM12 colon.
With `CN(C)c1ccc2c(c1)/C(=N/O)c1ccccc1-2`, the growth in the experiment on RPMI-8226 leukemia was 107%; with OVCAR-8 ovarian, 97.6%; with OVCAR-5 ovarian, 96.2%; in the experiment with OVCAR-4 ovarian it was 82.6%; with SK-OV-3 ovarian, 90.1%; in the experiment with OVCAR-3 ovarian, 93.4%. Besides, the growth with HS 578T breast is 36.4%; with NCI/ADR-RES ovarian, 41.9%; in the experiment with T-47D breast it was 85.5%; with BT-549 breast it was 91.7%; with MDA-MB-435 melanoma it was -8.86% (active); in the experiment with SW-620 colon, 50.3%. For the same molecule, the growth in the experiment with MCF7 breast is 19.9%; with HCT-116 colon it was 39.4%; with HCC-2998 colon it was 101%; in the experiment with KM12 colon, 35.2%.
On to `O=C1NC(=O)/C(=C\c2ccccc2)C2=C1CCCC2`, for which the growth is 51.3% in the experiment with RPMI-8226 leukemia; -6.04% (active) in the experiment with OVCAR-8 ovarian; 80% in the experiment with OVCAR-5 ovarian; 91.2% in the experiment with OVCAR-4 ovarian; 152% with SK-OV-3 ovarian; -73.9% (active) in the experiment on OVCAR-3 ovarian. Besides, the growth in the experiment with HS 578T breast is 35.2%; in the experiment with NCI/ADR-RES ovarian, 61.2%; with T-47D breast, 198%; in the experiment on BT-549 breast, 35%; in the experiment on MDA-MB-435 melanoma, -76.3% (active); in the experiment on SW-620 colon, -50.2% (active). For the same molecule, the figures for the growth in the experiment with MCF7 breast, with HCT-116 colon and in the experiment on KM12 colon were -49% (active), 18.8% and 18%, respectively.

For the origin of these results see PubChem BioAssay (NCI).
